The values below are quoted from earlier work in PubChem BioAssay AID977610.

The whole screen tested about 3,600 compounds, of which about 3,600 (100%) were called active. The limit is not given here; nearly all actives have Ki up to about 18000 µM. So high a share suggests a set chosen from earlier hits. This is one part of the list. Where a SMILES comes first, the peptide text is derived from it. Non-standard residues stand in square brackets, D forms with d. Square brackets hold non-standard residues; d marks the D form. Residues, ends and D or L forms follow the SMILES beside them. Peptide text beside a SMILES is read from it. [ ]: non-standard residue; d: D form. Orn(CH(NH2)2) = NC(N)NCCC[C@H](N)C(=O)O; Ahx = NCCCCCC(=O)O

This series in a line: PubChem AID 977610. The note with it: PDB protein-ligand complexes, literature Ki.

Usually Ki stands for the equilibrium dissociation constant of an inhibitor or competing ligand from its target. On to `CC(C)C[C@H](NC(=O)[C@H](CC(C)C)NC(=O)[C@H](Cc1cnc[nH]1)NC(=O)[C@H](CCCNC(N)N)NC(=O)[C@H](CC(C)C)NC(=O)[C@H](CC(C)C)NC(=O)[C@H](CC(C)C)NC(=O)[C@@H]1CCCN1C(=O)[C@H](Cc1cnc[nH]1)NC(=O)[C@@H](N)CCCNC(N)N)C(=O)N[C@@H](CCC(N)=O)C(=O)N[C@@H](CC(N)=O)C(=O)O` (H-[Orn(CH(NH2)2)]HPLLL[Orn(CH(NH2)2)]HLLQN-OH), for which the Ki (protein: Estrogen receptor beta, PDB entry 4j24) is 0.05 µM (active).
Turning to `CC(C)C[C@H](NC(=O)[C@H](CS)NC(=O)[C@@H]1CCCN1C(=O)[C@@H](NC(=O)[C@@H]1CCCN1C(=O)[C@@H]1CCCN1C(=O)[C@H](CS)NC(=O)[C@H](Cc1ccc(O)cc1)NC(=O)[C@H](CC(N)=O)NC(=O)[C@@H](NC(=O)[C@H](CCC(N)=O)NC(=O)[C@H](CS)NC(=O)CN)C(C)C)C(C)C)C(N)=O` (H-GCQVNYCPPVPCL-NH2), the Ki (protein: urokinase-type plasminogen activator (uPA), PDB entry 4mny) is 1.96 µM (active).
For the compound `O=C(NCC1(C2NC(c3ccccc3)=CS2)CCOCC1)c1cccc(-c2noc(C(F)(F)F)n2)c1` (configuration not stated), the inhibition constant Ki (protein: HISTONE DEACETYLASE 7, PDB entry 3znr) is 0.036 µM (active).
Regarding `O=C(O)c1ccccc1Nc1cccc(Nc2ccccc2C(=O)O)c1C(=O)O`, the Ki (protein: Anthranilate phosphoribosyltransferase, PDB entry 4m0r) was 6.2 µM (active).
With `O=C(O)c1ccccc1C(=O)O`, the Ki (protein: Nicotinate-nucleotide pyrophosphorylase [carboxylating], PDB entry 4kww) is 2.8 µM (active).
`O=C(O)c1ccccc1Nc1ccccc1C(=O)O`: the Ki (protein: Anthranilate phosphoribosyltransferase, PDB entry 4ij1) is 4 µM (active).
`Cc1ccc(Nc2ccccc2C(=O)O)c(C(=O)O)c1`: where the note is “protein: Anthranilate phosphoribosyltransferase, PDB entry 4gkm”, the Ki was 6.8 µM (active).
Turning to `Cc1ccc(C(=O)O)c(Nc2c(C)cccc2C(=O)O)c1`, the Ki (protein: anthranilate phosphoribosyltransferase (AnPRT; trpD), PDB entry 4giu) is 4.7 µM (active).
Regarding `NC(=O)SCC(=O)Nc1ccccc1C(=O)O`, the Ki (protein: Human cathepsin K mutant C25S, PDB entry 4leg) was 28 µM (active).
On to `Nc1ccn([C@@H]2O[C@H](CO)[C@@H](O)[C@H]2O[P+](O)(O)O)c(=O)n1`, for which the Ki (protein: Bos taurus ribonuclease A, PDB entry 1jvu) is 7 µM (active).
`Nc1ccn([C@@H]2O[C@H](CO[P+](O)(O)O)[C@@H](O)[C@H]2O)c(=O)n1`: the Ki (protein: Bos taurus ribonuclease A, PDB entry 1rnm) is 844 µM (active).
Take `Nc1ccn([C@@H]2O[C@H](CO)[C@@H](O[P+](O)(O)O)[C@H]2O)c(=O)n1`: for the setting “protein: Bos taurus ribonuclease A, PDB entry 1rpf”, the Ki is 103 µM (active).
`Cc1cc(C)c(/C=N/NC(=O)[C@@H](N)Cc2c[nH]c3ccccc23)c(C)c1`: the Ki (protein: Endothiapepsin, PDB entry 4kup) was 6 µM (active).
Take `Cc1nn(C)c(C)c1Cc1nnc(-c2sc3ccccc3c2OC2CCNCC2)o1`: the Ki (protein: Plasmodium vivax N-myristoyltransferase, PDB entry 2yne) was 0.0027 µM (active).
As for `CC[C@H](C)[C@H](NC(=O)[C@@H]1CCCN1C(=O)[C@H](CC(=O)O)NC(=O)[C@H](CC(C)C)NC(=O)[C@H](C)NC(=O)[C@@H](N)Cc1c[nH]c2ccccc12)C(=O)N[C@@H](C)C(=O)NCC(=O)N[C@@H](CCCCN)C(=O)N[C@@H](Cc1c[nH]c2ccccc12)C(=O)N[C@@H](CO)C(=O)N[C@@H](CCCNC(N)N)C(=O)O` (H-WALDPIAGKWS[Orn(CH(NH2)2)]-OH), under “protein: Acyl-[acyl-carrier-protein]--UDP-N-acetylglucosamine O-acyltransferase, PDB entry 2aq9”, the inhibition constant Ki is 0.05 µM (active).
Consider `CC[C@H](C)[C@H](NC(=O)[C@H](CO)NC(=O)[C@@H](NC(=O)[C@@H]1CCCN1C(=O)[C@H](Cc1c[nH]c2ccccc12)NC(=O)[C@@H](N)CCCNC(N)N)[C@@H](C)O)C(=O)N[C@@H](CC(C)C)C(=O)O` (H-[Orn(CH(NH2)2)]WPTSIL-OH), for which the Ki (protein: Golgi-associated PDZ and coiled-coil motif-containing protein, PDB entry 4e35) is 24 µM (active).
With `CC[C@H](C)[C@H](NC(=O)[C@H](CO)NC(=O)[C@@H](NC(=O)[C@@H]1CCCN1C(=O)[C@H](Cc1c[nH]c2ccccc12)NC(=O)[C@H](CCCNC(N)N)NC(=O)[C@@H](N)CO)[C@@H](C)O)C(=O)N[C@@H](CC(C)C)C(=O)O` (H-S[Orn(CH(NH2)2)]WPTSIL-OH), for the setting “protein: Tax1-binding protein 3, PDB entry 4e3b”, the Ki was 0.9 µM (active).
For H-SRWPTTRL-OH, the Ki (protein: CFTR Associated Ligand (CAL) PDZ domain, PDB entry 4k76) was 4.5 µM (active).
For the compound H-GGGGGGAVPGSWPW-OH, for the setting “protein: Chymotrypsinogen A, PDB entry 1oxg”, the Ki is 2.7e-05 µM (active).
With `CC[C@H](C)[C@H](NC(=O)[C@H](CCCNC(N)N)NC(=O)CNC(=O)[C@@H](NC(=O)[C@@H](NC(=O)[C@@H](NC(=O)[C@@H](NC(=O)[C@H](CO)NC(=O)CN)C(C)C)C(C)C)[C@@H](C)CC)C(C)C)C(=O)N[C@H](C(=O)N[C@@H](CC(C)C)C(=O)N[C@@H](CO)C(=O)O)[C@@H](C)CC` (H-GSVVIVG[Orn(CH(NH2)2)]IILS-OH), the Ki (protein: HCV NS3 protease, PDB entry 1dxp) is 0.027 µM (active).
With `CSCC[C@H](NC(C)=O)C(=O)N[C@@H](Cc1c[nH]c2ccccc12)C(=O)N[C@@H](CC(=O)O)C(=O)N[C@@H](Cc1ccccc1)C(=O)N[C@@H](CC(=O)O)C(=O)N[C@@H](CC(=O)O)C(=O)NCCCCCC(=O)N[C@@H](CCSC)C(=O)N1CCC[C@H]1C(=O)N1CCC[C@H]1C(=O)N[C@@H](C)C(=O)N[C@@H](CC(=O)O)C(=O)N[C@@H](CCC(=O)O)C(=O)N[C@@H](CC(=O)O)C(=O)N[C@@H](Cc1ccc(O)cc1)C(=O)N[C@@H](CO)C(=O)N1CCC[C@H]1C(N)=O` (Ac-MWDFDD[Ahx]MPPADEDYSP-NH2), the Ki (protein: interleukin-8(IL-8), PDB entry 1ilq) was 13 µM (active).
Regarding `CCC(CC)O[C@@H]1CC(C(=O)O)=C[C@H](n2cc(CCCO)nn2)[C@H]1NC(C)=O`, the Ki (protein: Neuraminidase, PDB entry 4ks3) was 0.43 µM (active).
For the compound `CCC(CC)O[C@@H]1CC(C(=O)O)=C[C@H](n2cc([C@H](O)CC)nn2)[C@H]1NC(C)=O`, the Ki (protein: Neuraminidase, PDB entry 4ks4) was 0.072 µM (active).
As for `CCC(CC)O[C@@H]1CC(C(=O)O)=C[C@H](n2cc(C(C)(C)O)nn2)[C@H]1NC(C)=O`, the Ki (protein: Neuraminidase, PDB entry 4ks5) was 0.13 µM (active).
`CCn1c(O)cc(=O)n(CC)c1=S`: the Ki (protein: AmpC beta-lactamase, PDB entry 4kz8) is 1600 µM (active).
Turning to `O=C(O)c1ccc(CCNS(=O)(=O)c2ccsc2C(=O)O)cc1`, under “protein: AmpC beta-lactamase from E. coli, PDB entry 4jxv”, the Ki was 31 µM (active).
With `O=C(O)C(=O)CO`, the Ki (PDB entry 4mfe) is 5400 µM (active).
